# A selection: hits, their analogues and other compounds. The true share with any hit is near 21%.
# D3 ag = activates the human D3 dopamine receptor. D3R DiscoveRx beta-arrestin cells, luminescence, 90 min. max activation, %. 410,000 compounds, 0.58% hits; in the data active = max activation above about 30%; also: 0% is about no effect
#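 Cells at 1500/well, incubated overnight, then treated with pinned compounds (dopamine as control) for 90 min at 37 degrees C. DiscoveRx reagent added for 30 - 60 minutes at room temperature; luminescence read.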
# IL1B secr inh = inflammasome signaling inhibition, IL-1 beta readout. THP-1 LPS/ATP IL-1B secretion, AlphaLISA, 16 h; stronger effect = lower value. activity change, % at 57.5 µM. 360,000 compounds, 4.7% hits; in the data active = activity change below about -50%; inconclusive = mostly about -30% to -49%; also: % is scaled to controls: 0 for no effect and ±100 for the full control effect
#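 Secreted IL-1B measured by AlphaLISA bead assay after 16 h compound exposure of THP-1 cells; compounds (final up to 57.5 uM) added 1 h before LPS (250 ng/mL) and ATP (1.25 mM) stimulation; lower signal means less secretion.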
# ClpP mod = qHTS Assay for Activators of ClpP | ATP-dependent Clp protease proteolytic subunit (Bacillus subtilis (strain 168)), P80244 | purified B. subtilis ClpP, FRET peptide cleavage, 20 min | Potency, µM (highest dose often 57.5 µM), for the others: top-dose activity change, negative = active | 340,000 compounds, 1.9% hits | AID 651965, 2013; active = well fitted falling curve with a large enough effect; inconclusive = small, poorly fitted or top-dose-only effect; inactive = no such curve, though single readings can be large or run the other way; also: potency is read from the fitted curve at half-maximal effect; the source files actives as falling curves though it sought activators and does not explain the sign; nearly all actives have a fitted effect of over 65% in size
#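 ClpP 10 microg/mL final, pH 8 Tris/KCl buffer with BSA, glycerol, Tween-20; compound pinned in; FRET-FV substrate; RT 20 min; Ex320/Em430; ΔFRET vs ADEP 5.8 microM, DMSO, no enzyme.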
# TDP1 cell CPT = growth inhibition of DT40 Tdp1-/-;hTDP1 cells with camptothecin (screen for TDP1 inhibitors); chicken DT40 Tdp1-/-;hTDP1 cells + 20 nM CPT, ATP luminescence, 48 h; Potency, µM (highest dose often 46.2 µM), inactives show at the top dose activity change, negative = growth inhibition, usual class: inhibitors; 420,000 compounds, 12% hits; also: potency is read from the fitted curve at half-maximal effect; % is scaled to controls: 0 for no effect and ±100 for the full control effect; nearly all actives have a fitted effect of over 55% in size
#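 Chicken DT40 Tdp1-/- cells complemented with human TDP1, 400 cells/well, exposed to compounds plus 20 nM camptothecin for at least 48 h at 37 C; viability read as ATP content by CellTiter-Glo luminescence.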
# D3 antag = blocks the human D3 dopamine receptor; D3R cells, DiscoveRx beta-arrestin luminescence, antagonist mode; stronger effect = lower value; max response, negative = inhibition, %; 360,000 compounds, 2.5% hits; AID 652054; in the data active = max response below about -50%; inconclusive = no clear call, values can overlap the other calls; also: % is scaled to controls: 0 for no effect and ±100 for the full control effect
#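 Cells expressing the human receptor were seeded at 1500 cells/well, incubated overnight at 37 degrees C in 5% CO2, then exposed to library compounds with dopamine controls for 90 minutes at 37 degrees C before luminescent detection.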
# DT40 TDP1 no CPT = qHTS for Inhibitors of human tyrosyl-DNA phosphodiesterase 1 (TDP1): qHTS in cells in absence of CPT. DT40 Tdp1-/- hTDP1 cells, no CPT, ATP luminescence, 48 h. Potency, µM (titrated, usually from 46.2 µM), inactives show at the highest dose activity change, negative = growth inhibition, most hits filed as inhibitors. 420,000 compounds, 15% hits; also: potency is read from the fitted curve at half-maximal effect; % is scaled to controls: 0 for no effect and ±100 for the full control effect; nearly all actives have a fitted effect of over 55% in size
#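 Chicken DT40 Tdp1-/- cells stably complemented with human TDP1 were seeded at 400 cells/well with DMSO in place of 20 nM camptothecin. After compound pinning, cells grew at least 48 hr at 37 °C; viability read by CellTiter-Glo luminescence.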
# The depositor's hits bear a star; ? = inconclusive; nt = no result shown. Unless noted, calls follow the shape of the dose curve; as a rule, active = well fitted inhibition curve with a large enough effect; inconclusive = small, poorly fitted or top-dose-only effect; inactive = flat fitted curve, though single readings scatter.
SMILES,D3 ag,IL1B secr inh,ClpP mod,TDP1 cell CPT,D3 antag,DT40 TDP1 no CPT
Cc1ccc(-n2nc3ccc(NC(=O)c4cc5ccccc5o4)cc3n2)cc1,-10,nt,?,-23%,nt,?
Cc1ccc(NC(=O)CN2C(=O)C3(SCC(=O)N3c3ccc(F)c(F)c3)c3ccccc32)c(C)c1 (stereo unspecified),5,nt,0%,?,nt,?
COc1cccc(NC(=O)N2CCc3nc(NCc4cccc(Oc5ccccc5)c4)ncc3C2)c1,-14,34,-13%,10µM*,-1,21µM*
COc1ccc(S(=O)(=O)N2CCCC2CNC(=O)C(=O)Nc2cccc(F)c2)cc1 (stereo unspecified),-4,0,?,-13%,-21,?
CC1(C(=O)NS(=O)(=O)C2CC2)CCCN(C(=O)c2ccc(F)cc2Cl)C1 (stereo unspecified),-12,29,2%,?,0,1.5µM*
COc1cc2c(cc1NC(=S)NC(=O)c1c(OC)cccc1OC)oc1ccccc12,2,15,9%,?,6,?
O=C1CC(c2ccccc2)Oc2cc(O)cc(O)c21 (stereo unspecified),-10,-4,0%,-20%,3,-26%
CCCCn1nnnc1C1(C)CCC(=O)N1CCc1ccccc1F (stereo unspecified),11,14,-2%,-4%,-3,-20%
COc1ccc(-c2nc3ccccc3n3c(-c4ccccc4)c4c(=O)n(C)c(=O)n(C)c4c23)cc1OC,0,nt,-4%,-22%,nt,?
O=C(NCCN1C(=O)S/C(=C\c2ccccc2)C1=O)c1cc(S(=O)(=O)N2CCOCC2)c(Cl)cc1Cl,19,-17,-3%,21µM*,52,4.1µM*
COc1cc(C(CCN2CCOCC2)c2c(OC)cc(OC)c3c(C)cc(=O)oc23)cc(OC)c1OC (stereo unspecified),-24,-9,-12%,?,-13,-28%
CCCCNC(=O)c1c(O)c2cccc3c2n(c1=O)CCC3,-1,32,11µM*,6%,0,?
O=C1CCc2ccccc2N1Cc1ccccc1,6,24,1%,18%,2,-7%
CCOC(=O)N1c2ccccc2Sc2ccccc21,-4,8,0%,-11%,-13,?
COc1cccc(Cn2c(=O)c(-c3cn(C)c4ccccc34)nc3cnc(OC)nc32)c1,nt,nt,nt,0%,nt,-7%
COC(=O)C1CCCN1S(=O)(=O)c1ccccc1NC(=O)c1cc(OC)c(OC)c(OC)c1 (stereo unspecified),0,19,-4%,15µM*,0,-30%
O=C(NC(=S)Nc1nc2c(ccc3ccccc32)s1)c1cccs1,4,0,1%,?,7,15µM*
Fc1ccccc1-c1nc(N2CCN(c3cccc(Cl)c3)CC2)c2ccccc2n1,-1,nt,32µM*,13µM*,nt,23µM*
O=C(NC12CC3CC(CC(C3)C1)C2)N1CCN(c2ccccc2)CC1,-2,16,nt,?,0,?
CCOc1ccc(CCN2C(=S)N([C@@H](CC(C)C)CN3CCCC3CN3C(=S)NC[C@@H]3Cc3ccc(O)cc3)C[C@@H]2Cc2ccc(O)cc2)cc1 (stereo partly specified),6,-71*,0%,6.5µM*,-24,6.5µM*
COC(=O)c1ccc(COc2ccccc2/C=N/NC(=O)c2cccnc2)cc1,3,9,2%,?,2,?
CCc1ccc(CN(Cc2cccnc2)C(=O)/C=C/c2ccc(OC)cc2)cc1,-4,0,nt,-55%,2,15µM*
S=C(NCc1ccco1)NCc1ccco1,9,4,-1%,?,5,26µM*
CCC(=O)N(C)C[C@@H]1Oc2ncc(Br)cc2C(=O)N([C@H](C)CO)C[C@H]1C,-12,42,-3%,-3%,-19,-11%
O=C(CSCC(=O)N1CCCCC1)Nc1nc(-c2ccccc2)c(-c2ccccc2)s1,-12,22,-13%,18µM*,-51*,16µM*
SMILES,D3 ag,IL1B secr inh,ClpP mod,TDP1 cell CPT,D3 antag,DT40 TDP1 no CPT
Cc1ccc(CN2C(=O)C3(c4ccccc42)N(c2cccc(C(F)(F)F)c2)C(=O)CS3(=O)=O)cc1 (stereo unspecified),-2,nt,2%,?,nt,?
COc1cc(NC(=O)N2CCc3c(sc4c3CCCC4)C2c2ccccc2)cc(OC)c1OC (stereo unspecified),1,nt,-2%,10µM*,nt,21µM*
CC(C)(C)c1ccc(CSc2nnc(-c3ccccn3)n2Cc2ccco2)cc1,-1,-94*,-3%,?,-14,?
CCCCNC(=O)c1cc(C)nn1-c1ccccc1,-1,-7,nt,1%,-8,-17%
CCOC(=O)c1c(N)sc2c1CCN(Cc1ccccc1)C2,5,nt,5%,?,nt,15µM*
Cc1c2cccn2cc[n+]1C,-3,-1,10µM*,-1%,2,1%
Cc1ccc(CN2CCCn3nc(C(=O)NC(C)C)cc3C2=O)cc1,7,nt,-4%,-11%,nt,-22%
Cc1oc2c(CN3CCOCC3)c(O)ccc2c(=O)c1-c1ccccc1,3,-1,28µM*,1%,-4,-27%
Fc1cccc(Cc2noc(CN3CCCCC3CCc3ccccn3)n2)c1 (stereo unspecified),-16,-79*,nt,8%,9,?
CC(CC(=O)N(C)c1c(N)n(Cc2ccccc2)c(=O)[nH]c1=O)c1ccccc1 (stereo unspecified),3,13,0%,-1%,5,-5%
C(=C\c1ccccc1)/CN1CCN(C(c2ccccc2)c2nnnn2C2CCCC2)CC1 (stereo unspecified),-11,-5,1%,18µM*,?,23µM*
CCN(CC)S(=O)(=O)c1ccc(N/N=C/c2ccc(OC)c(OC)c2OC)nc1,-6,5,-26%,?,-11,18µM*
